One may read the inhibition as the change of the read-out against control, counted positive when it falls.

Screen size: about 360,000 compounds; about 4,600 (1.3%) were called active.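 How the source made its calls: active means percent inhibition above its own plate's cutoff, namely the mean of that plate's compound wells plus 3 SD; inactive means the rest.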 Only a selection was taken, and actives are over-represented in it overall.

Experimental findings from PubChem BioAssay AID588852 (The Scripps Research Institute Molecular Screening Center, 2011) are described below.

In the experiment the target is Muscarinic acetylcholine receptor M1 (Homo sapiens) (UniProt P11229). The experiment can be described thus: human M1 muscarinic receptor antagonists, primary screen, CHO-K1 cells, Fluo-8 calcium fluorescence, 1536-well (AID 588852).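 Further: peak over basal fluorescence ratio during 140 s after agonist addition; 0% = ACh EC80 plus DMSO and 100% = DMSO alone without agonist.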 The settings on record: CHO-K1 hM1, Fluo-8 calcium fluorescence, ACh EC80 antagonist; at 3 µM; hits give high values.
Chain of Muscarinic acetylcholine receptor M1 (Homo sapiens) (P11229 whole entry, looked up): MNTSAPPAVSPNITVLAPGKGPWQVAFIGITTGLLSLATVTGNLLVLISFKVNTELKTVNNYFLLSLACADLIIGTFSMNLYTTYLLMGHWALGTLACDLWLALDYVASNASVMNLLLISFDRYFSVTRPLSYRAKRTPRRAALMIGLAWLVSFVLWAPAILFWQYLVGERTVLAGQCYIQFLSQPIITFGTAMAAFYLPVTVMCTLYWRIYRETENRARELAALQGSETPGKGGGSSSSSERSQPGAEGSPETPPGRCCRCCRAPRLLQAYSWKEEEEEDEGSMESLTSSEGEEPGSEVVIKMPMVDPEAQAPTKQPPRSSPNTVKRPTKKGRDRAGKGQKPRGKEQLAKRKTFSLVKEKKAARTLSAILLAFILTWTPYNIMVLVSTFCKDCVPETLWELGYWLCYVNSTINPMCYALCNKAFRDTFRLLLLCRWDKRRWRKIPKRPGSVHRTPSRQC
For `CCOC(=O)c1[nH]c2ccc(C)cc2c1N=C(C)N(C)C`, the inhibition was 33.5% (active).
The same measure for `CN[C@H]1C[C@H]2c3cc(Oc4ccccc4C)ccc3CCN2C(=O)[C@H]1[C@H](C)O`: -8.68% (inactive); for `COc1ccc(-c2[nH][nH]c(=O)c2NC(=O)c2ccc([N+](=O)[O-])cc2)cc1`: -25% (inactive); for `CCN(CC)S(=O)(=O)c1ccc(OC(C)C)c(N)c1`: -11.4% (inactive).
In the case of `CC(C)(O)C#Cc1ccc(CNC[C@H]2O[C@@H](n3cnc4c(=O)[nH]c(N)nc43)[C@H](O)[C@@H]2O)s1`, the inhibition was 3.48% (inactive).
On to `COc1ccc2cc(C(=O)NCC3CCCO3)[nH]c2c1` (stereo not drawn), for which the inhibition was -11.4% (inactive).
The value for `CC(=O)N1C[C@@H](CO)[C@@H](N(C)C(=O)c2ccco2)C[C@H]1c1ccccc1` was 30.9% (inactive).
With `COc1ccc(CN(C)C(=O)Cc2ccsc2)c(OC)c1OC`, the inhibition was -4.83% (inactive).
Regarding `C/C=C/c1ccc(OCCCCN2CCC(C)CC2)c(OC)c1`, the inhibition is 10.4% (inactive).
As for `c1ccc2c(c1)OCC(CNc1ncnc3nc[nH]c13)O2` (stereo not drawn), the inhibition was 101% (active).
With `CS(=O)(=O)c1ccccc1C(=O)Nc1ccc2sccc2c1`, the inhibition was -10.3% (inactive).
For the compound `OCC1(CCc2ccccc2)CCN(Cc2ccc3nsnc3c2)CC1`, the inhibition is -4.82% (inactive).
`CC(=O)N1c2ccc(S(=O)(=O)N3CCCC(C(=O)Nc4ccc(C)cc4C)C3)cc2CC1C` (stereo not drawn): the inhibition is -10.3% (inactive).
The value for `CN(CC(=O)Nc1ccc(S(=O)(=O)N2CCCC2)cc1)Cc1ccc(Cl)c(Cl)c1` was 34.9% (active); that for `CC(C)Oc1cc(F)ccc1-c1cc(C(=O)Nc2cccc(Cl)c2)[nH]n1` was 24.4% (inactive); that for `CC1CCN(CCCn2c(SCC(=O)NC3CCCC3)nc3ccccc3c2=O)CC1` was 31.2% (active).
The value for `Cc1cc2c(cc1C)N(C(=O)CN1C(=O)c3ccccc3C1=O)C(C)(C)c1ssc(=S)c1-2` was 9.39% (inactive); that for `O=C(COc1ccccc1F)Nc1nc(-c2ccccn2)cs1` was -7.13% (inactive); that for `COc1ccc(CC2(CO)CCN(Cc3cnn(C)c3)CC2)cc1` was 1.8% (inactive).
Take `CC(C)(C)S(=O)N1Cc2cc(C(=O)NCCCN3CCOCC3)nc(-c3cccc(-c4cc5ccccc5o4)c3)c2[C@H]1CCO` (stereo partly drawn): the inhibition was -16.2% (inactive).
The value for `Cc1ccc(CN2C(=O)N/C(=C/c3cc(C)n(-c4ccccn4)c3C)C2=O)cc1` was -1.22% (inactive).
On to `CC(=O)c1cccc(NC(=S)N2CCN(S(C)(=O)=O)CC2)c1`, for which the inhibition was -7.9% (inactive).
Turning to `CCN(CC(=O)NC(C)C)C(=O)c1cc(S(=O)(=O)N2CCCCC2)ccc1N1CCCCC1`, the inhibition is -0.72% (inactive).
